Test results reported in PubChem BioAssay (NCI).
The panel holds about 79,000 compounds, 15% with a hit somewhere; the sample as a whole holds those more often. Values without a mark were called inactive. Activity calls are given as the source filed them. Rule as the data show it: active = growth inhibition above about 70%; inactive = the rest.

Test: NCI Yeast Anticancer Drug Screen. Data for the rad50 strain (AID 155);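 also: 0% = growth of vehicle-only cultures of the same strain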
Details: S. cerevisiae rad50 strain growth inhibition; at 50.0 µM; hits give high values
How it was run: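 Yeast carrying a defined DNA repair defect were exposed to test compounds, and growth was compared with vehicle-treated controls to give percent inhibition.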
With `Cc1ccc(C(C)C)c(OCC(=O)O)c1` the growth inhibition was 15.4%.
In the case of `CSc1nc2[nH]ncc2c(=O)[nH]1`, the growth inhibition is reported as -19.8%.
With `Nc1ccccc1SC1CC(=O)N(c2ccc(Cl)c(Cl)c2)C1=O` (centres undefined) the growth inhibition was -2.05%.
In the case of `COc1ccc(C)cc1NC(=O)SC(C)C`, the growth inhibition is reported as -9.75%.
`O=C(O)C1CCCN1C(=O)OCc1ccccc1` (centres undefined) showed a growth inhibition of -23.4%.
`Oc1cc(O)c2c(c1)O[C@H](c1ccc(O)c(O)c1)[C@@H](O)C2` showed a growth inhibition of 0.9%.
For `CN(C)c1ncnc2c1cnn2C`, the growth inhibition was -9.55%.
With `Oc1cc2ccccc2c(-c2c(O)c(O)cc3ccccc23)c1O` the growth inhibition was 89.5% (active).
`NC(CO)(CO)c1ccccc1` gave a growth inhibition of 34.4%.
Work on `C=C1SC(=Nc2c(C)cccc2C)N(c2nc(Cl)nc(Cl)n2)C12CCCCC2` yielded a growth inhibition of 21%.
For `NC(=O)NCCO`, the growth inhibition was -17.5%.
Molecule `CC1=CC(=Nc2ccc(N(C)C)cc2)C=C(C)C1=O` has a growth inhibition of -14.5%.
`CCC(C)C1CCC(O)CC1` (centres undefined) showed a growth inhibition of 30.8%.
`Cc1cc2nc(C)c(C)nc2cc1C` showed a growth inhibition of -20.5%.
With `CC(=O)c1cccs1` the growth inhibition was -9.65%.
Molecule `CN(C)c1ccc(O)c2c1CC1CC3C(N(C)C)C(=O)C(C(N)=O)=C(O)C3(O)C(=O)C1=C2O` (centres undefined) has a growth inhibition of 60.8%.
In the case of `CC(=O)N(C)N=Nc1ccc(C)cc1`, the growth inhibition is reported as 3.7%.
For `Nc1cc2ccccc2c(O)c1O`, the growth inhibition was 32.1%.
`CC1(C)CC(=O)C=C(N)C1` gave a growth inhibition of 7.35%.
Molecule `COc1ccc2c(c1)Nc1ccccc1S2` has a growth inhibition of -23.9%.
For `CSCCC(NC(=O)C(Cl)Cl)C(=O)O` (centres undefined), the growth inhibition was -31.6%.
Work on `CCOC(=O)c1ccc(C(C)(C)C)cc1` yielded a growth inhibition of 20.4%.
`Cc1cc(NC(=O)c2ccccc2)c(Cl)cc1N` gave a growth inhibition of -26.4%.
`CC(C)(C)[Si](C)(C)OCC1OC(n2cnc3c(N)ncnc32)CC1OS(C)(=O)=O` (centres undefined) showed a growth inhibition of -17%.
`CCCCCCCCNC(=O)C(C)C` showed a growth inhibition of -13.9%.
`O=C1C=C[C@H](O)[C@@]2(CO)O[C@@H]12` gave a growth inhibition of 5.85%.
In the case of `CCOC(=O)N[C@H]1CCc2cc(OC)c(OC)c(OC)c2-c2ccc(SC)c(=O)cc21`, the growth inhibition is reported as 33.5%.
With `Cc1cccc(C)c1NC(=S)/N=C\c1c(O)[nH]c(=O)[nH]c1=O` the growth inhibition was -67%.
`Nc1ccc2ccccc2c1-c1c(N)ccc2ccccc12` gave a growth inhibition of 14.8%.
`CN(C)Cc1ccccn1` gave a growth inhibition of 1.1%.
For `CN(C)c1ccc2nc3ccc(=[N+](C)C)cc-3oc2c1`, the growth inhibition was -27.8%.
For `N#Cc1ccc(OC(=O)Nc2cc(Cl)cc(Cl)c2)cc1`, the growth inhibition was -6.5%.
For `CCOC(=O)c1cc(Cl)c(O)c(Cl)c1`, the growth inhibition was 4.5%.
With `COc1cc(N)c2ncccc2c1Cl` the growth inhibition was 17.6%.
In the case of `Cc1ccc(OC(=O)c2ccccc2)cc1`, the growth inhibition is reported as 9.3%.
With `N#CC1(O)CCCCC1` the growth inhibition was 42.6%.
Molecule `CS(=O)CC(=N\O)/C(CS(C)=O)=N\O` (centres undefined) has a growth inhibition of 9.7%.

Test: NCI Yeast Anticancer Drug Screen. Data for the mec2-1 strain (AID 157)
Details: S. cerevisiae mec2-1 strain, at 50.0 µM, hits give high values
How it was run: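 mec2-1 yeast strain, carrying an alteration in DNA damage repair or cell cycle control, was exposed to compounds; growth inhibition was measured relative to vehicle-treated controls.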
Molecule `Cc1ccc(C(C)C)c(OCC(=O)O)c1` has a growth inhibition of 12%.
In the case of `CSc1nc2[nH]ncc2c(=O)[nH]1`, the growth inhibition is reported as 5.85%.
Molecule `Nc1ccccc1SC1CC(=O)N(c2ccc(Cl)c(Cl)c2)C1=O` (centres undefined) has a growth inhibition of -21.6%.
Work on `COc1ccc(C)cc1NC(=O)SC(C)C` yielded a growth inhibition of -18.9%.
Molecule `O=C(O)C1CCCN1C(=O)OCc1ccccc1` (centres undefined) has a growth inhibition of -47.6%.
`Oc1cc(O)c2c(c1)O[C@H](c1ccc(O)c(O)c1)[C@@H](O)C2` gave a growth inhibition of -17.9%.
In the case of `CN(C)c1ncnc2c1cnn2C`, the growth inhibition is reported as -0.6%.
For `Oc1cc2ccccc2c(-c2c(O)c(O)cc3ccccc23)c1O`, the growth inhibition was 85% (active).
Work on `NC(CO)(CO)c1ccccc1` yielded a growth inhibition of 13.1%.
`C=C1SC(=Nc2c(C)cccc2C)N(c2nc(Cl)nc(Cl)n2)C12CCCCC2` showed a growth inhibition of -8.75%.
For `NC(=O)NCCO`, the growth inhibition was 4.1%.
With `CC1=CC(=Nc2ccc(N(C)C)cc2)C=C(C)C1=O` the growth inhibition was -21.1%.
Work on `CCC(C)C1CCC(O)CC1` (centres undefined) yielded a growth inhibition of 9.55%.
Molecule `Cc1cc2nc(C)c(C)nc2cc1C` has a growth inhibition of -37.9%.
Work on `CC(=O)c1cccs1` yielded a growth inhibition of -0.05%.
Work on `CN(C)c1ccc(O)c2c1CC1CC3C(N(C)C)C(=O)C(C(N)=O)=C(O)C3(O)C(=O)C1=C2O` (centres undefined) yielded a growth inhibition of 29.7%.
For `CC(=O)N(C)N=Nc1ccc(C)cc1`, the growth inhibition was -23.6%.
`Nc1cc2ccccc2c(O)c1O` gave a growth inhibition of 35%.
`CC1(C)CC(=O)C=C(N)C1` gave a growth inhibition of -16.5%.
Molecule `COc1ccc2c(c1)Nc1ccccc1S2` has a growth inhibition of -23.5%.
In the case of `CSCCC(NC(=O)C(Cl)Cl)C(=O)O` (centres undefined), the growth inhibition is reported as -3%.
Molecule `CCOC(=O)c1ccc(C(C)(C)C)cc1` has a growth inhibition of -6.65%.
`Cc1cc(NC(=O)c2ccccc2)c(Cl)cc1N` gave a growth inhibition of -33.9%.
Work on `CC(C)(C)[Si](C)(C)OCC1OC(n2cnc3c(N)ncnc32)CC1OS(C)(=O)=O` (centres undefined) yielded a growth inhibition of -21.6%.
Molecule `CCCCCCCCNC(=O)C(C)C` has a growth inhibition of 30.1%.
`O=C1C=C[C@H](O)[C@@]2(CO)O[C@@H]12` showed a growth inhibition of 0.85%.
In the case of `CCOC(=O)N[C@H]1CCc2cc(OC)c(OC)c(OC)c2-c2ccc(SC)c(=O)cc21`, the growth inhibition is reported as -16.5%.
`Cc1cccc(C)c1NC(=S)/N=C\c1c(O)[nH]c(=O)[nH]c1=O` showed a growth inhibition of -27.2%.
Work on `Nc1ccc2ccccc2c1-c1c(N)ccc2ccccc12` yielded a growth inhibition of 2.45%.
In the case of `CN(C)Cc1ccccn1`, the growth inhibition is reported as -17%.
For `CN(C)c1ccc2nc3ccc(=[N+](C)C)cc-3oc2c1`, the growth inhibition was -12.4%.
In the case of `N#Cc1ccc(OC(=O)Nc2cc(Cl)cc(Cl)c2)cc1`, the growth inhibition is reported as -21.9%.
`CCOC(=O)c1cc(Cl)c(O)c(Cl)c1` gave a growth inhibition of -14%.
With `COc1cc(N)c2ncccc2c1Cl` the growth inhibition was 3.55%.
`Cc1ccc(OC(=O)c2ccccc2)cc1` gave a growth inhibition of -9.65%.
In the case of `N#CC1(O)CCCCC1`, the growth inhibition is reported as 10.6%.
With `CS(=O)CC(=N\O)/C(CS(C)=O)=N\O` (centres undefined) the growth inhibition was -4.45%.
